Values joined by “and” are separate entries in the source; they are usually repeats but may differ in a detail not shown here. Equal values may be shown once. Results filed as inconclusive are left out. Active and inactive are the calls of the source. Unless noted, calls follow the shape of the dose curve; as a rule, active = well fitted curve in the direction sought with a large enough effect in the repeat runs; inconclusive = weak or mixed curves; inactive = no such curve, though single readings can be large; an effect the other way counts as inactive or inconclusive.
Experiments:
[1] = A CellTox Green Cytotoxicity Assay to monitor cytotoxicity in HepG2 cells - 8 hour (AID 1224890); also: nearly all actives have a fitted effect of over 45% in size; also: potency is read from the fitted curve at half-maximal effect
Summary of the method: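 First, HepG2 cells (600/well) mixed with reagent were plated; second, after 5 h at 37 C they received compounds via pintool; third, fluorescence was measured at 0 h through 40 h at 8 h intervals.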

[2] = qHTS assay to identify small molecule antagonists of the estrogen receptor alpha (ER-alpha) signaling pathway using the BG1 cell line in the presence of 0.1 nM 17-beta-estradiol - cell viability counter screen (AID 1259241); also: nearly all actives have a fitted effect of over 40% in size; also: potency is read from the fitted curve at half-maximal effect
Summary of the method: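 VM7Luc4E2 cells (endogenous full-length ER-alpha, 4xERE-luciferase), cultured 5 days in charcoal-stripped serum, exposed to compounds with 0.1 nM 17beta-estradiol (final) for 22 hr at 37C. Viability read in same wells as live-cell protease fluorescence after 30 min.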

[3] = qHTS assay to identify small molecule antagonists of the androgen receptor (AR) signaling pathway using the MDA cell line in the presence of 0.5 nM R1881 - cell viability counter screen (AID 1259242); also: nearly all actives have a fitted effect of over 45% in size; also: potency is read from the fitted curve at half-maximal effect
Summary of the method: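 qHTS format. MDA-kb2 (MMTV-luc, AR/GR responsive) + cpd + 0.5 nM R1881 final, 16 hr 37C/0% CO2 → CellTiter-Fluor 30 min → fluorescence intensity.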

[4] = target: Androgen receptor (Homo sapiens) (UniProt P10275); test: qHTS assay to identify small molecule antagonists of the androgen receptor (AR) signaling pathway using the MDA cell line in the presence of 0.5 nM R1881 (AID 1259243); also: nearly all actives have a fitted effect of over 50% in size; also: potency is read from the fitted curve at half-maximal effect
Androgen receptor (Homo sapiens), sequence (P10275 whole entry, looked up): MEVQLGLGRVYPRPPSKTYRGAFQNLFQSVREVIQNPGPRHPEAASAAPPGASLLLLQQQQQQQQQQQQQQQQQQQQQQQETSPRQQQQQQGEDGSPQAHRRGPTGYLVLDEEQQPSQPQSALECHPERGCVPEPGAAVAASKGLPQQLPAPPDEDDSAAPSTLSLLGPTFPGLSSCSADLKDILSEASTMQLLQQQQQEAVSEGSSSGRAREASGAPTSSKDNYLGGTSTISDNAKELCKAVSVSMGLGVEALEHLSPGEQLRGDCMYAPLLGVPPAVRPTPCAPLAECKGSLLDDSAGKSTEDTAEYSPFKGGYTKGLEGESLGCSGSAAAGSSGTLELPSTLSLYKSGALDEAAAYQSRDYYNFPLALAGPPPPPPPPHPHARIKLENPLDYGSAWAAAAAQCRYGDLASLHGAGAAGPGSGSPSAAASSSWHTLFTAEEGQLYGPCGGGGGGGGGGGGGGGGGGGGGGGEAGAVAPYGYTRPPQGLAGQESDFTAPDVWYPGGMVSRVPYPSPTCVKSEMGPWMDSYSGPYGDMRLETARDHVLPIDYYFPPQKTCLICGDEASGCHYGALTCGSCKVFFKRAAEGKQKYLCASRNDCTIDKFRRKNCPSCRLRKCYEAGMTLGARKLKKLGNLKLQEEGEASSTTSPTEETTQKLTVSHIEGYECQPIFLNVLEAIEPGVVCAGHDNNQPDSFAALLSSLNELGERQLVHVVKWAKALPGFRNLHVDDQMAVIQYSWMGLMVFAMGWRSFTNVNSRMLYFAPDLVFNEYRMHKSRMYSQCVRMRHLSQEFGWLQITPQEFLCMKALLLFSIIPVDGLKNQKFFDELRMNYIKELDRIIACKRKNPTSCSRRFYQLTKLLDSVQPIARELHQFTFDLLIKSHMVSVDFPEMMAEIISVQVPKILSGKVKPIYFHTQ
Summary of the method: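 Antagonist mode quantitative HTS in MDA-kb2 MMTV-luciferase cells, agonist R1881 at 0.5 nM final, 16 hr exposure at 37C and 0% CO2, luminescent detection.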

[5] = qHTS assay to identify small molecule HDAC inhibitors (AID 1259364);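 also: wild-type HCT-116 cells with endogenous class I/II HDAC activity; top concentration of the series differs between compounds; nearly all actives have a fitted effect of over 45% in size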
Summary of the method: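 Quantitative high-throughput format: overnight-seeded HCT-116 cells got compounds for 2 hr at 37C; HDAC-Glo I/II reagent added, 30 min RT, luminescence measured.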

[6] = qHTS assay to identify small molecule HDAC inhibitors - cell viability counter screen (AID 1259365); also: series mostly up to about 92 µM; nearly all actives have a fitted effect of over 50% in size
Summary of the method: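 Wild-type HCT-116 cells, 1,500/well, cultured overnight, then compound-treated 2 h at 37 C. Viability measured as ATP luminescence with CellTiter-Glo after 30 min at room temperature.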

[7] = qHTS assay to identify small molecule agonists of the sonic hedgehog signaling (Shh) pathway - cell viability counter screen (AID 1259366); also: nearly all actives have a fitted effect of over 50% in size; also: potency is read from the fitted curve at half-maximal effect
Summary of the method: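 NIH/3T3-derived Gli1-Luc reporter cells, 2,000 per well, received compound after 4 h and were treated about 23 h at 37C. Viability measured in the same wells by CellTiter-Fluor fluorescence after 1 h.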

[8] = qHTS assay to identify small molecule antagonists of the sonic hedgehog signaling (Shh) pathway - cell viability counter screen (AID 1259367); also: nearly all actives have a fitted effect of over 55% in size; also: potency is read from the fitted curve at half-maximal effect
Summary of the method: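 Conditioned medium drove Shh signaling in 3T3 Gli1-Luc cells exposed to compounds at 37C and 5% CO2. Viability was determined from CellTiter-Fluor fluorescence, with reagent incubated 1 hr after 23 hr of treatment.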

[9] = qHTS assay to identify small molecule agonists of the sonic hedgehog signaling (Shh) pathway (AID 1259368; calls by dose curve;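 also: NIH/3T3-derived 3T3Gli1-Luc cells carrying a stable Gli1-driven firefly luciferase reporter; series mostly up to about 92 µM; nearly all actives have a fitted effect of over 15% in size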)
Summary of the method: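 Quantitative high-throughput format using a Gli1-driven firefly luciferase reporter line derived from NIH/3T3 cells. After a 24 hr compound treatment at 37 C and 5% CO2, luminescence reported Gli1 response element activity.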

[10] = qHTS assay to identify small molecule antagonists of the sonic hedgehog signaling (Shh) pathway (AID 1259369; calls by dose curve; also: nearly all actives have a fitted effect of over 45% in size; also: potency is read from the fitted curve at half-maximal effect)
Summary of the method: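 Stable Gli1-Luc reporter NIH/3T3 clone; quantitative HTS in stimulated mode with conditioned medium. Luminescence measured after 24hr compound treatment at 37 C.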

[11] = target: Estrogen receptor beta (Homo sapiens) (UniProt Q92731); test: qHTS assay to identify small molecule agonists of the estrogen receptor beta (ER-beta) signaling pathway (AID 1259377; active = well fitted activation curve with a large enough effect in the signal ratio in the repeat runs, not every such curve was filed as active; the % refers to the signal ratio)
Estrogen receptor beta (Homo sapiens), sequence (Q92731 whole entry, looked up): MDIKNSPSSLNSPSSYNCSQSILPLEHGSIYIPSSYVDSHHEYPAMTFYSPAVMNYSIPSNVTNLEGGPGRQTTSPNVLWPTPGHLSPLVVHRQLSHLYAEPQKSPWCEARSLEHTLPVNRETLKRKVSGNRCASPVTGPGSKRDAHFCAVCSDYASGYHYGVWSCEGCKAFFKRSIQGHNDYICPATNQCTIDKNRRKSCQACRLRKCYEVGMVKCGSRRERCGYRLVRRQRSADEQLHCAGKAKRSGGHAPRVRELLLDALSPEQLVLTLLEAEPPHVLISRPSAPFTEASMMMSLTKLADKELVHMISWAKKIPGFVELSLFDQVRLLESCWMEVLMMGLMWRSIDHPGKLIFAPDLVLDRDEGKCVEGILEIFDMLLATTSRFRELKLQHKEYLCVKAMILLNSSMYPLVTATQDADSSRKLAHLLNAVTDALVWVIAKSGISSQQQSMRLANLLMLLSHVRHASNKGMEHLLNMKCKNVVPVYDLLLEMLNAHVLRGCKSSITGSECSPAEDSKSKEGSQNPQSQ
Summary of the method: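 ER-beta-UAS-bla HEK293T cells in medium with 2% charcoal-stripped FBS were exposed to compounds for 16 h at 37C. Beta-lactamase reporter activity was read as fluorescence after 2 h with LiveBLAzer B/G FRET substrate at room temperature.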

[12] = qHTS assay to identify small molecule agonists of the androgen receptor (AR) signaling pathway in the presence of an antagonist - cell viability counter screen (AID 1259379); also: nearly all actives have a fitted effect of over 25% in size; also: potency is read from the fitted curve at half-maximal effect
Summary of the method: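 Nilutamide-containing (3.0uM final) MDA-kb2 cultures, 3,000 cells/well, were treated with compounds across 15 concentrations. After 16 hr at 37C with no CO2, cell viability was determined by CellTiter-Fluor fluorescence in the luciferase assay wells.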

[13] = qHTS assay to identify small molecule agonists of the estrogen receptor beta (ER-beta) signaling pathway - cell viability counter screen (AID 1259380); also: nearly all actives have a fitted effect of over 30% in size; also: potency is read from the fitted curve at half-maximal effect
Summary of the method: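 Steps: plate ER-beta-UAS-bla HEK293T cells, rest 6 hr; add compounds in DMSO; incubate 16 hr at 37C, 5% CO2; add FRET substrate 2 hr; add CellTiter-Glo, wait 30 min at room temperature; read luminescence.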

[14] = qHTS assay to identify small molecule antagonists of the estrogen receptor beta (ER-beta) signaling pathway - cell viability counter screen (AID 1259382); also: series mostly up to about 92 µM; nearly all actives have a fitted effect of over 55% in size
Summary of the method: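 Viability is scored by CellTiter-Glo luminescence (30 min, room temperature) in ER-beta-UAS-bla HEK293T wells already read for reporter fluorescence. Compound exposure lasts 16 hr at 37C alongside 1nM 17-beta-estradiol in charcoal-stripped serum medium.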

[15] = target: Estrogen receptor (Homo sapiens) (UniProt P03372); test: qHTS assay to identify small molecule agonists of the estrogen receptor alpha (ER-alpha) signaling pathway in the presence of an antagonist (AID 1259383; calls by dose curve; also: top concentration of the series differs between compounds; nearly all actives have a fitted effect of over 15% in size)
Estrogen receptor (Homo sapiens), sequence (P03372 whole entry, looked up): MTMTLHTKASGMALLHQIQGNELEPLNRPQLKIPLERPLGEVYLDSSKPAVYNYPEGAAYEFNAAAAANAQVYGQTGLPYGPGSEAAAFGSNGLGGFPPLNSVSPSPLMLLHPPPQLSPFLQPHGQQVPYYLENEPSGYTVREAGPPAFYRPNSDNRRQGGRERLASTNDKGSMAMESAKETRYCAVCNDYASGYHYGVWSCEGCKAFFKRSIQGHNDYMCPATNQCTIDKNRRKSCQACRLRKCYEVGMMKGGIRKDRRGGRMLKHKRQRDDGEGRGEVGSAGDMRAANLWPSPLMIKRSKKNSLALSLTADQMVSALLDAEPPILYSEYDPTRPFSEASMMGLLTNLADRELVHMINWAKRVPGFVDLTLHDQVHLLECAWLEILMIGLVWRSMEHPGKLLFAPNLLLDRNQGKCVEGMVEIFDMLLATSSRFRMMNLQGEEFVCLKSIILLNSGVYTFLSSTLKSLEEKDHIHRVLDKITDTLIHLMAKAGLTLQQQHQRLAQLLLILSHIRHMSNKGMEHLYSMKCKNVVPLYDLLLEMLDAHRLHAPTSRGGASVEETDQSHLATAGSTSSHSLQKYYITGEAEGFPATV
Summary of the method: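 Readout was ERE-driven luciferase luminescence in VM7Luc4E2 cells, which express full-length ER-alpha endogenously. Compounds were tested at 15 concentrations for 22hr alongside 10.0nM ICI-182,780 (final concentration).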

[16] = qHTS assay to identify small molecule agonists or antagonists of the thyroid stimulating hormone receptor (TSHR) signaling pathway - wild type cell line counter screen (AID 1259384; calls by dose curve)
Summary of the method: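 Wild-type HEK293 cells were plated 18 h at 37 C/5% CO2, pin-dosed with compound plus Ro20-1724 medium, held 30 min at room temperature, then given cAMP-d2 and anti-cAMP-cryptate; fluorescence was read after 1 h. Fifteen concentrations, triplicate.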

[17] = target: Estrogen receptor beta (Homo sapiens) (UniProt Q92731); test: qHTS assay to identify small molecule antagonists of the estrogen receptor beta (ER-beta) signaling pathway (AID 1259378; active = well fitted inhibition curve with a large enough effect in the signal ratio in the repeat runs, not every such curve was filed as active; the % refers to the signal ratio)
Summary of the method: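 ER-beta-UAS-bla HEK293T (GripTite) cells in 2% charcoal-stripped FBS medium were preincubated 6 hr at 37C, dosed with compound, then stimulated with 1 nM E2 (final) for 16 hr; beta-lactamase reporter read by B/G FRET fluorescence after 2 hr substrate loading.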

[18] = target: Androgen receptor (Homo sapiens) (UniProt P10275); test: qHTS assay to identify small molecule agonists of the androgen receptor (AR) signaling pathway in the presence of an antagonist (AID 1259381; calls by dose curve; also: nearly all actives have a fitted effect of over 15% in size)
Summary of the method: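 Reporter-gene luminescence from MDA-kb2 cells exposed 16hr at 37C (0% CO2) to 15-point compound titrations with 3.0uM final nilutamide as AR antagonist.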

[19] = target: Estrogen receptor (Homo sapiens) (UniProt P03372); test: qHTS assay to identify small molecule antagonists of the estrogen receptor alpha (ER-alpha) signaling pathway using the BG1 cell line in the presence of 0.1 nM 17-beta-estradiol (AID 1259244); also: nearly all actives have a fitted effect of over 50% in size
Summary of the method: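 Reporter is a stably transfected luciferase under four estrogen responsive elements in VM7Luc4E2 cells expressing native full-length ER-alpha; inhibition of 0.1 nM (final) 17beta-estradiol-driven signal over 22 h is read by luminescence.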

[20] = qHTS assay to identify small molecule phospholipidosis (PLD) inducers (AID 1259344; active = well fitted curve in the direction sought with a large enough effect; an effect the other way counts as inactive or inconclusive)
Summary of the method: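 After 4 h attachment on collagen I, HepG2 cells were dosed with compound alongside LipidTOX Red, kept 24 h at 37 C, fixed, and imaged for lamellar phospholipid pits.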

Measured: Potency

CCCCC(CC)CN (centres undefined)
not listed: [17] | [18] | [19] | [20]
inactive: all other assays above

CCOc1cccc(-n2cc(C(=O)N3CCN(c4cc(C(=O)O)c5ccccc5c4)CC3)nc2-c2ccc(C)cc2)c1
active: [13] 14.7 µM
not listed: [6] | [14] | [15] | [16] | [17] | [18] | [19] | [20]
inactive: all other assays above

CCCCCCC(C)(C)C(=O)O
not listed: [18] | [19] | [20]
inactive: all other assays above

CC1=Nc2ccc3ccccc3c2C1(C)C
active: [4] 19.3 µM | [10] 30.6 µM
inactive: [1] | [2] | [3] | [5] | [6] | [12] | [18] | [15] | [16]

O=C(OC(=O)c1ccccc1)c1ccccc1
not listed: [11] | [18] | [20]
inactive: all other assays above

CCC(=O)OC
not listed: [7] | [17] | [18] | [19] | [20]
inactive: all other assays above

COC(=O)[C@H]1[C@H]2C[C@@H]3c4[nH]c5cc(OC)ccc5c4CCN3C[C@H]2C[C@@H](OC(=O)/C=C/c2ccc(O)c(OC)c2)[C@@H]1OC
active: [1] 26.8 µM | [13] 8.41 µM
not listed: [9] | [10] | [12] | [14] | [17] | [20]
inactive: all other assays above

C=C1C[C@@]23CC[C@H]4[C@@](C)(CCC[C@@]4(C)C(=O)O[C@@H]4O[C@H](CO)[C@@H](O)[C@H](O)[C@H]4O)[C@@H]2CC[C@]1(O[C@@H]1O[C@H](CO)[C@@H](O)[C@H](O[C@@H]2O[C@H](CO)[C@@H](O)[C@H](O)[C@H]2O)[C@H]1O[C@@H]1O[C@H](CO)[C@@H](O)[C@H](O)[C@H]1O)C3
not listed: [17] | [18] | [19] | [20]
inactive: all other assays above

Nc1cccc2c1CN(C1CCC(=O)NC1=O)C2=O (centres undefined)
not listed: [4] | [17] | [18]
inactive: all other assays above

Cc1cscn1
not listed: [16] | [17] | [18] | [20]
inactive: all other assays above

c1cc(N(CC2CO2)CC2CO2)ccc1Cc1ccc(N(CC2CO2)CC2CO2)cc1 (centres undefined)
active: [4] 27.3 µM | [7] 54.5 µM | [8] 54.5 µM | [10] 15.4 µM
inactive: [1] | [2] | [3] | [6] | [13] | [14] | [15] | [16]

O=C=Nc1cccc(C(F)(F)F)c1
active: [13] 30.4 µM
not listed: [6] | [17] | [18] | [20]
inactive: all other assays above

O=C(Cn1ccnc1[N+](=O)[O-])NCCO
not listed: [18]
inactive: all other assays above

C[C@@H]1CC(=O)NN=C1c1ccc(NN=C(C#N)C#N)cc1
active: [2] 21.1 µM and 15 µM | [3] 11.9 µM | [4] 21.1 µM | [7] 13.3 µM | [8] 13.3 µM | [10] 13.3 µM | [12] 23.7 µM and 13.3 µM
not listed: [5] | [11] | [17] | [18]
inactive: all other assays above
